Test results taken from PubChem BioAssay AID1259421 (Broad Institute, 2018).
Several values for one entry are separate records, joined by “and”; a condition that tells them apart may be missing. Equal values may be shown once. Out of some 6,400 compounds screened, about 610 (9.5%) were called active. No stated cut-off is given here; in the data, active means activity change below about -70%; inconclusive means no clear call, values can overlap the other calls; inactive means above that. What follows is part of a selection rich in actives, with near analogues and random picks from the rest. Some compounds were tested as several samples or in several runs, with calls that do not always agree. *1 amine or outer side, *2 acyl side, *3 side chain or, on linkers, in order; H or OH if unused. Where a SMILES comes first, the peptide text is derived from it. Side-chain parts run from the residue outwards. [ ]: non-standard residue; d: D form. The star is where a group is joined. Ethylenediamine = C(CN[*:2])N[*:1]; Hyp = O=C(O)[C@@H]1C[C@@H](O)CN1; Phg = N[C@H](C(=O)O)c1ccccc1; CO = O=C([*:1])[*:2]; Bn = c1ccc(C*)cc1

Experiment: T. gondii ME49Luc in HeLa cells, luciferase assay, 72 h, no IFN-y (AID 1259421)
Conditions: stronger effect = lower value, concentration not given here

Row | SMILES | activity change, negative = inhibition
1 | C[C@@H]1CCCN1CCc1cc2cc(-c3ccc(C#N)cc3)ccc2o1 | 3.6% (inactive)
2 | C/C(=C(/CCO)SSCC1CCCO1)N(C=O)Cc1cnc(C)nc1N (stereo not drawn) | 15% (inactive)
3 | O=C(/C=C/c1ccccc1)c1ccc(O)cc1 | -8.89% (inactive)
4 | CC(C)(C)Cn1c(N)nc2ccc(-c3[nH]c(C(C)(C)C)nc3-c3ccc(F)cc3)nc21 | -83.7% (active)
5 | COc1c(-c2coc3cc4c(cc3c2=O)CC(OC(C)=O)C(C)(C)O4)ccc2c1C=CC(C)(C)O2 (stereo not drawn) | -72.4% (active)
6 | O=C(Nc1cn[nH]c1-c1nc2ccc(CN3CCOCC3)cc2[nH]1)NC1CC1 | -84.3% (active)
7 | NC(Cc1ccc(O)cc1)C(=O)O (stereo not drawn) | 3.44% (inactive)
8 | CCCCCCCCCCCCC/C=C/[C@@H](O)[C@H](COC1OC(CO)C(OC2OC(CO)C(OC3OC(CO)C(O)C(OC4OC(CO)C(O)C(O)C4O)C3NC(C)=O)C(OC3(C(=O)O)CC(O)C(NC(C)=O)C(C(O)C(O)CO)O3)C2O)C(O)C1O)NC(=O)CCCCCCCCCCCCCCCCC (stereo partly drawn) | 8.33% (inactive)
9 | CC#CC1(O)CCC2C3CCC4=CC(=O)CCC4=C3C(c3ccc(N(C)C)cc3)CC21C (stereo not drawn) | 32.4% (inactive)
10 | CC(C)(C)NCC(O)COc1ccc(NC(=O)NC2CCCCC2)cc1 (stereo not drawn) | 3.16% (inactive)
11 | Cc1cc(N2CCN([C@@H]3CN[C@H](C(=O)N4CCSC4)C3)CC2)n(-c2ccccc2)n1 | -3% (inactive)
12 | CC(C)(C)c1ccc(-c2nc3ccccc3[nH]2)cc1 | -87.4% (active)
13 | CNC(=O)[C@H](Cc1ccccc1)NC(=O)[C@H](CC(C)C)[C@H](CSc1cccs1)C(=O)NO | -1.31% (inactive) and 10.6% (inactive)
14 | O=C(N[C@@H](CO)[C@H](O)c1ccc([N+](=O)[O-])cc1)C(Cl)Cl | 5.04% (inactive)
15 | O=C1Cc2c([nH]c3ccc(Br)cc23)-c2ccccc2N1 | 406% (inactive) and -6.73% (inactive)
16 | OCC1OC2OC3C(CO)OC(OC4C(CO)OC(OC5C(CO)OC(OC6C(CO)OC(OC7C(CO)OC(OC8C(CO)OC(OC1C(O)C2O)C(O)C8O)C(O)C7O)C(O)C6O)C(O)C5O)C(O)C4O)C(O)C3O (stereo not drawn) | 1.48% (inactive)
17 | O=C1NC(=O)c2cc(Nc3ccccc3)c(Nc3ccccc3)cc21 | 7.82% (inactive)
18 | CO/N=C(/C(=O)NC1C(=O)N2C(C(=O)O)=C(CSc3nc(=O)c(=O)[nH]n3C)CSC12)c1csc(N)n1 (stereo not drawn) | -0.639% (inactive)
19 | C1CCC2(CC1)CCNCC2 | -1.4% (inactive)
20 | O=C(Cc1ccccc1)Nc1nc2ccc(Cl)cc2c2nc(-c3ccco3)nn12 | 2.82% (inactive) and 3.45% (inactive)
21 | NCCCC[C@@H]1NC(=O)[C@@H](Cc2c[nH]c3ccccc23)NC(=O)[C@H](c2ccccc2)NC(=O)[C@@H]2C[C@@H](OC(=O)NCCN)CN2C(=O)[C@H](Cc2ccccc2)NC(=O)[C@H](Cc2ccc(OCc3ccccc3)cc2)NC1=O (cyclo([Hyp]([CO-Ethylenediamine])[Phg][dW]KY(Bn)F)) | 9.07% (inactive)
22 | CN(C)CCCc1cc(C(=O)Nc2ccc(-c3ccncc3)cc2)ccc1O | 4.74% (inactive)
23 | O=C(c1ccc(C(=O)N2CCC(N3CCCC3)CC2)c(Nc2ccccc2)c1)N1CCC(N2CCCC2)CC1 | -4.76% (inactive)
24 | c1ccc(C(NCCNC(c2ccccc2)c2ccccc2)c2ccccc2)cc1 | -24.5% (inactive) and -4.76% (inactive)
25 | O=c1[nH]c(-c2ccc(C(F)(F)F)cc2)nc2c1CSCC2 | 29.4% (inactive)
26 | COC(=O)c1csc(C(=O)c2c[nH]c3ccccc23)n1 | 5.76% (inactive)

Row | SMILES | activity change, negative = inhibition
27 | COC(=O)Nc1nc2ccc(C(=O)c3ccc(F)cc3)cc2[nH]1 | -64.8% (inactive)
28 | CC1(C)CC[C@]2(C(=O)O)CC[C@]3(C)C(=CCC4[C@@]5(C)CC[C@@H](O)C(C)(C)C5CC[C@]43C)C2C1 (stereo partly drawn) | 10.1% (inactive)
29 | Brc1cccc(Nc2ncnc3cc4nc[nH]c4cc23)c1 | 3.71% (inactive)
30 | CC(=O)OCC(=O)[C@@]1(O)CCC2C3CCC4=CC(=O)C=C[C@]4(C)[C@@]3(Cl)[C@@H](Cl)C[C@@]21C (stereo partly drawn) | -0.235% (inactive)
31 | CC(=O)NC1=NN(C(C)=O)C(C)(c2ccccc2)S1 (stereo not drawn) | -32.2% (inactive)
32 | CO/N=C(/C(=O)N[C@@H]1C(=O)N2C(C(=O)OCOC(=O)C(C)(C)C)=C(/C=C/c3scnc3C)CS[C@H]12)c1csc(N)n1 | 2.91% (inactive)
33 | Cc1ccc(NC(=O)c2ccc(CN3CCN(C)CC3)cc2)cc1Nc1nc(-c2cccnc2)cs1 | 47.7% (inactive)
34 | COc1ccc(C(=O)N2CCCc3cc(C4=NNC(=O)SC4C)ccc32)cc1OC (stereo not drawn) | -41.6% (inactive)
35 | CCC(=O)OCC(=O)[C@@]1(OC(=O)CC)[C@H](C)CC2C3C([C@@H](O)C[C@@]21C)[C@@]1(C)C=CC(=O)C=C1C[C@H]3Cl (stereo partly drawn) | 2.29% (inactive)
36 | Cc1cc(N2CCOCC2)ccc1Nc1nc(NC2CCCCC2)c2[nH]cnc2n1 | -50.9% (inactive)
37 | Nc1nc(=S)c2ncn([C@@H]3O[C@H](CO)[C@@H](O)[C@H]3O)c2[nH]1 | -79.5% (active)
38 | CC(=O)NCCC(=O)N[C@@H](Cc1cnc[nH]1)C(=O)O | 3.95% (inactive)
39 | C#C[C@]1(O)CC[C@@H]2C3[C@H](C)CC4=C(CCC(=O)C4)[C@H]3CC[C@@]21C (stereo partly drawn) | 5.27% (inactive)
40 | CS(=O)(=O)CCNCc1ccc(-c2ccc3ncnc(Nc4ccc(OCc5cccc(F)c5)c(Cl)c4)c3c2)o1 | -64.5% (inactive) and -82.3% (active)
41 | Cc1onc(-c2ccccc2)c1C(=O)NC1C(=O)N2[C@@H]1SC(C)(C)[C@@H]2C(=O)O (stereo partly drawn) | 8.03% (inactive)
42 | CC(C)(CO)C(O)C(=O)NCCC(=O)NCCSSCCNC(=O)CCNC(=O)C(O)C(C)(C)CO (stereo not drawn) | 0.59% (inactive)
43 | CCCCC/C=C\C/C=C\CCCCCCCC(=O)NCCCC(=O)O | 8.14% (inactive)
44 | COC(=O)c1cc(Cl)ccc1OC | 1.3% (inactive)
45 | CC(C)CN(C[C@@H](OP(=O)(O)O)[C@H](Cc1ccccc1)NC(=O)O[C@H]1CCOC1)S(=O)(=O)c1ccc(N)cc1 | -5.19% (inactive)
46 | COC(=O)[C@H](CC(C)C)NC(=O)[C@@H](N)CC(C)C | 4.82% (inactive)
47 | CCCCOC(=O)c1cc2c(cn1)[nH]c1ccccc12 | 42.7% (inactive) and 253% (inactive)
48 | COc1cc2c(cc1OC)C(=O)OC2 | -0.409% (inactive)
49 | CCC[C@@H]1C[C@@H](C(=O)N[C@H]([C@H]2O[C@H](SC)[C@H](O)[C@@H](O)[C@H]2O)[C@H](C)O)N(C)C1 | -17.1% (inactive)
50 | CC(C)(C(=O)NCC(F)(F)C(F)(F)F)C(=O)N[C@@H]1C(=O)Nc2ccccc2-c2ccccc21 | -88.1% (active)
51 | O=C(O)CCCNC(=O)c1cccnc1 | 23.7% (inactive)
52 | O=C1c2cccc(O)c2C(=O)c2c(O)cc(CO)cc21 | -11.5% (inactive)

Row | SMILES | activity change, negative = inhibition
53 | CNC(=O)c1ccccc1Nc1cc(Nc2ccc(N3CCOCC3)cc2OC)ncc1C(F)(F)F | -46.5% (inactive)
54 | C[C@H]1O[C@@H](n2cc(F)c(=O)[nH]c2=O)[C@H](O)[C@@H]1O | -95% (active)
55 | O=C(O)CN1CCN(CC(=O)O)CCN(CC(=O)O)CCN(CC(=O)O)CC1 | 0.0247% (inactive)
56 | COC(=O)[C@@H]1CC(=O)O[C@H](C)C/C=C/C=C/[C@H](O)[C@H](C)C[C@H](CC=O)[C@H](OC2O[C@H](C)[C@@H](OC3C[C@@](C)(O)[C@@H](OC(=O)CC(C)C)[C@H](C)O3)[C@H](N(C)C)[C@H]2O)[C@H]1OC (stereo partly drawn) | -63.5% (inactive)
57 | O=C(O)[C@@H]1C[C@H]2C[C@@H](CCc3nn[nH]n3)CC[C@H]2CN1 | 15.6% (inactive)
58 | CN([NH2+][O-])C(=O)N[C@@H]1[C@@H](O)[C@H](O)[C@@H](CO)O[C@@H]1O | -1.36% (inactive)
59 | Nc1ncnc2c1ncn2[C@H]1CC[C@@H](CO)O1 | 1.09% (inactive)
60 | CCCCCCCCCCCCCCCC[N+](C)(C)CCN(Cc1ccc(OC)cc1)c1ncccn1 | -80.9% (active)
61 | CC(C)(C)CC(C)(C)c1ccc(O)c(-n2nc3ccccc3n2)c1 | 47.6% (inactive)
62 | Clc1ccc(C(Cn2ccnc2)OCc2csc3c(Cl)cccc23)c(Cl)c1 (stereo not drawn) | -75.6% (active)
63 | CC(C)(C)n1nc(-c2ccc(Cl)cc2)c2c(N)ncnc21 | -91.7% (active)
64 | CC1(O)CC(c2nc(-c3ccc4ccc(-c5ccccc5)nc4c3)c3c(N)nccn23)C1 (stereo not drawn) | -27.9% (inactive)
65 | CN1CCN(CCCN2c3ccccc3Sc3ccc(Cl)cc32)CC1 | 16.2% (inactive) and 18.1% (inactive)
66 | CC[C@@]1(O)C(=O)OCc2c1cc1n(c2=O)Cc2cc3c(CN(C)C)c(O)ccc3nc2-1 | -89.6% (active)
67 | O=C1NC(O)CCN1[C@@H]1O[C@H](CO)[C@@H](O)[C@H]1O (stereo partly drawn) | -5.72% (inactive)
68 | C[C@H](NC(=O)c1sccc1OCc1ccc(Cl)cc1)c1ccccc1 | 28.7% (inactive)
69 | C=CC(=O)Nc1cc2c(Nc3ccc(F)c(Cl)c3)ncnc2cc1OCCCN1CCOCC1 | -41.3% (inactive)
70 | COc1c(-c2ccc3cc(NS(C)(=O)=O)ccc3c2)cc(-n2ccc(=O)[nH]c2=O)cc1C(C)(C)C | 17.6% (inactive)
71 | OCCn1cc(-c2ccc3c(c2)CC/C3=N\O)c(-c2ccncc2)n1 | -63.9% (inactive) and -44.3% (inactive)
72 | CN1CCN(c2ccc(OC(F)(F)F)c(Nc3ncc4c(n3)-c3c(c(C(N)=O)nn3CCO)CC4)c2)CC1 | -90.8% (active)
73 | Cc1occc(=O)c1CC=O | 1.36% (inactive)
74 | C=CC(=O)N1CCC[C@@H](n2nc(-c3ccc(Oc4ccccc4)cc3)c3c(N)ncnc32)C1 | -76.1% (active)
75 | O=C(O)c1cc(Oc2ccc([N+](=O)[O-])cc2)cc(Oc2ccc([N+](=O)[O-])cc2)c1 | 4.54% (inactive) and 5.04% (inactive)
76 | O=C(O)CCCN1C(=O)c2cccc3cccc(c23)C1=O | -5.26% (inactive)
77 | CCCC[C@H](C)C[C@H](O)/C=C/[C@H]1[C@H](O)CC(=O)[C@@H]1CCCC/C=C/C(=O)O | -0.328% (inactive)
78 | CCCCCCNC(=O)n1cc(F)c(=O)[nH]c1=O | -97.3% (active)
